Out of some 5,500 compounds screened, about 2,000 (36%) were called active. About 18% were inconclusive and are not listed. Cut-off read from the data, not from the text of the source: active = normalized growth mostly below about 0.91 (no sharp cut-off); inconclusive = no clear call, values can overlap the other calls; inactive = mostly above about 0.92. The list shows a part of the results.
Assay: chemical genetic growth profiling, strain panel (AID 1159580);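 note: tested at 20 µM; growth read once vehicle control cultures reached saturation at 30 °C; 1 = growth at the plate median or of vehicle wells; lower values mean less growth of the strain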
Details: S. cerevisiae deletion strains, growth OD
[1] = locus YAR019C, strain CDC15, stronger effect = lower value
[2] = locus YBL105C, strain PKC1, stronger effect = lower value
[3] = locus YBR135W, strain CKS1, stronger effect = lower value
[4] = locus YBR136W, strain MEC1, stronger effect = lower value
[5] = locus YDL017W, strain CDC7, stronger effect = lower value
[6] = locus YDL101C, strain DUN1, stronger effect = lower value
[7] = locus YDL214C, strain PRR2, stronger effect = lower value
[8] = locus YDR052C, strain DBF4, stronger effect = lower value
[9] = locus YDR054C, strain cdc34, stronger effect = lower value
[10] = locus YDR226W, strain ADK1, stronger effect = lower value
[11] = locus YDR477W, strain SNF1, stronger effect = lower value
[12] = locus YER123W, strain YCK3, stronger effect = lower value
[13] = locus YER133W, strain GLC7, stronger effect = lower value
[14] = locus YFL029C, strain CAK1, stronger effect = lower value
[15] = locus YFR003C, strain YPI1, stronger effect = lower value
[16] = locus YFR019W, strain FAB1, stronger effect = lower value
[17] = locus YFR028C, strain CDC14, stronger effect = lower value
[18] = locus YGR040W, strain KSS1, stronger effect = lower value
[19] = locus YGR052W, strain FMP48, stronger effect = lower value
[20] = locus YGR092W, strain DBF2, stronger effect = lower value
[21] = locus YHR030C, strain SLT2, stronger effect = lower value
[22] = locus YHR079C, strain IRE1, stronger effect = lower value
[23] = locus YHR082C, strain KSP1, stronger effect = lower value
[24] = locus YHR205W, strain SCH9, stronger effect = lower value
[25] = locus YIL147C, strain SLN1, stronger effect = lower value
[26] = locus YJL095W, strain BCK1, stronger effect = lower value
[27] = locus YJL157C, strain FAR1, stronger effect = lower value
[28] = locus YJR066W, strain TOR1 (second series), stronger effect = lower value
[29] = locus YJR066W, strain TOR1, stronger effect = lower value
[30] = locus YKL048C, strain ELM1, stronger effect = lower value
[31] = locus YKL067W, strain YNK1, stronger effect = lower value
[32] = locus YKL101W, strain HSL1, stronger effect = lower value
[33] = locus YKL193C, strain SDS22, stronger effect = lower value
[34] = locus YKL203C, strain TOR2, stronger effect = lower value
[35] = locus YLR113W, strain HOG1, stronger effect = lower value
[36] = locus YLR133W, strain CKI1, stronger effect = lower value
[37] = locus YLR403W, strain SFP1, stronger effect = lower value
[38] = locus YML070W, strain DAK1, stronger effect = lower value
[39] = locus YMR001C, strain CDC5, stronger effect = lower value
[40] = locus YMR205C, strain PFK2 (second series), stronger effect = lower value
[41] = locus YMR277W, strain FCP1, stronger effect = lower value
[42] = locus YNL006W, strain LST8, stronger effect = lower value
[43] = locus YNL020C, strain ARK1, stronger effect = lower value
[44] = locus YNL183C, strain NPR1, stronger effect = lower value
[45] = locus YNL222W, strain SSU72, stronger effect = lower value
[46] = locus YNL307C, strain MCK1 (second series), stronger effect = lower value
[47] = locus YOL078W, strain AVO1, stronger effect = lower value
[48] = locus YOL136C, strain PFK27, stronger effect = lower value
[49] = locus YOR061W, strain CKA2, stronger effect = lower value
[50] = locus YOR119C, strain RIO1, stronger effect = lower value
[51] = locus YOR231W, strain MKK1, stronger effect = lower value
[52] = locus YOR329C, strain SCD5, stronger effect = lower value
[53] = locus YPL031C, strain PHO85, stronger effect = lower value
[54] = locus YPL153C, strain RAD53, stronger effect = lower value
[55] = locus YPL204W, strain HRR25, stronger effect = lower value
[56] = locus YPL209C, strain IPL1, stronger effect = lower value
[57] = locus YPL256C, strain CLN2, stronger effect = lower value
[58] = locus YPR025C, strain CCL1, stronger effect = lower value
[59] = locus YPR106W, strain ISR1, stronger effect = lower value
[60] = strain NNK1, stronger effect = lower value
[61] = strain TSCII, stronger effect = lower value

Measured: normalized growth

CCCN(CC1CC1)c1nc(C)nc(Nc2c(Cl)cc(Cl)cc2Cl)c1Cl
active: locus YNL197C, strain WHI3, stronger effect = lower value 1.13 [resistant] | locus YOR083W, strain WHI5 (second series), stronger effect = lower value 1.18 [resistant]
inactive: locus YAL013W, strain DEP1, stronger effect = lower value 1.02 | locus YAL040C, strain CLN3, stronger effect = lower value 1.06 | locus YCL061C, strain MRC1 (second series), stronger effect = lower value 1 | locus YDR150W, strain NUM1, stronger effect = lower value 1.01 | locus YDR363W, strain ESC2, stronger effect = lower value 0.999 | locus YER002W, strain NOP16, stronger effect = lower value 1.05 | locus YJR075W, strain HOC1, stronger effect = lower value 1.01 | locus YMR263W, strain SAP30, stronger effect = lower value 1.01 | locus YMR307W, strain GAS1, stronger effect = lower value 1 | locus YNL153C, strain GIM3, stronger effect = lower value 1.06 | locus YNL224C, strain SQS1, stronger effect = lower value 1.05

COC(=O)/C=C1/OC(c2ccc(OC)cc2)=CC1=O
inactive: [5] 0.968 | [8] 0.981 | [10] 0.923 | [15] 0.98 | [25] 0.978 | [42] 0.989 | [52] 0.988
active: [1] 0.283 | [2] 0.594 | [3] 0.428 | [4] 0.671 | [6] 0.447 | [7] 0.105 | [9] 0.464 | [11] 0.101 | [12] 0.102 | [13] 0.0947 | [14] 0.177 | [16] 0.099 | [17] 0.433 | [18] 0.108 | [19] 0.125 | [20] 0.154 | [21] 0.14 | [22] 0.29 | [23] 0.143 | [24] 0.0277 | [26] 0.124 | [27] 0.121 | [28] 0.102 | [29] 0.15 | [30] 0.402 | [31] 0.0947 | [32] 0.156 | [33] 0.221 | [34] 0.103 | [35] 0.163 | [36] 0.129 | [37] 0.16 | [38] 0.0894 | [39] 0.273 | [40] 0.152 | [41] 0.274 | [43] 0.315 | [44] 0.115 | [45] 0.499 | [46] 0.123 | [47] 0.316 | [48] 0.102 | [49] 0.308 | [50] 0.108 | [51] 0.23 | [53] 0.103 | [54] 0.221 | [55] 0.282 | [56] 0.5 | [57] 0.154 | [58] 0.576 | [59] 0.507 | [60] 0.11 | [61] 0.265

CO/N=C1/CC(C)(C)Cc2c(-c3ccn(C(=O)Nc4cccc(Cl)c4)n3)sc(SC)c21
active: [21] 1.16 [resistant]
inactive: [1] 0.981 | [2] 0.965 | [3] 0.968 | [4] 0.969 | locus YBR160W, strain CDC28, stronger effect = lower value 0.964 | [5] 0.967 | locus YDL028C, strain MPS1, stronger effect = lower value 0.963 | [6] 0.975 | locus YDL108W, strain KIN28, stronger effect = lower value 0.959 | locus YDL132W, strain cdc53, stronger effect = lower value 0.967 | [7] 0.983 | [8] 0.973 | [9] 0.971 | [10] 0.974 | [11] 0.996 | [12] 0.993 | [13] 1 | locus YFL009W, strain cdc4, stronger effect = lower value 0.963 | [14] 0.978 | [15] 0.96 | [16] 1 | [17] 0.969 | [18] 1 | [19] 1.02 | [20] 1 | [22] 1.13 | [23] 1.1 | [24] 0.989 | [25] 0.972 | [26] 1.02 | locus YJL128C, strain PBS2, stronger effect = lower value 0.952 | [27] 0.996 | locus YJR016C, strain ILV3, stronger effect = lower value 0.97 | [28] 1.06 | [29] 1.1 | [30] 0.993 | [31] 0.98 | [32] 0.988 | [33] 0.968 | [34] 1.06 | [35] 0.968 | [36] 0.98 | [37] 1.02 | [38] 0.984 | [39] 0.977 | [40] 0.978 | [41] 0.97 | [42] 0.981 | [43] 0.983 | locus YNL161W, strain CBK1, stronger effect = lower value 0.977 | [44] 1.03 | locus YNL207W, strain RIO2, stronger effect = lower value 0.971 | [45] 0.969 | [46] 0.992 | [47] 0.966 | [48] 0.993 | [49] 0.98 | [50] 1.05 | [51] 0.984 | [52] 0.971 | [53] 1.02 | [54] 1.04 | [55] 1.02 | [56] 0.969 | [57] 1.13 | [58] 0.963 | [59] 0.975 | locus YPR111W, strain DBF20, stronger effect = lower value 0.962 | [60] 0.989 | [61] 0.977

— PubChem BioAssay AID1159580 (chemical genetic matrix, 2015)
